# From PubChem BioAssay (EPA / NIEHS)
# Results filed as inconclusive are left out. Activity calls are given as the source filed them. The calls were made as follows: active = hit-call score of the fitted dose curve at least 0.9, where 1 is the maximum; inconclusive = response in the unintended direction; inactive = score below 0.9.
# Biological target: Estrogen receptor (Homo sapiens) (UniProt P03372)
# Experiment: OT_ERa_GFPERaERE_0120: Odyssey Thera (OT) 2-hour HeLa Transcription Induction Assay for Estrogen Receptor (AID 2283382)
# Summary of the method: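 Cells (human cervical HeLa) receive compound, incubate 2 hours, then are imaged for fluorescent reporter induction. Images are quantified by high content analysis, and activity is fitted as gain of signal against DMSO.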
# Chain of Estrogen receptor (Homo sapiens) (P03372 whole entry, looked up): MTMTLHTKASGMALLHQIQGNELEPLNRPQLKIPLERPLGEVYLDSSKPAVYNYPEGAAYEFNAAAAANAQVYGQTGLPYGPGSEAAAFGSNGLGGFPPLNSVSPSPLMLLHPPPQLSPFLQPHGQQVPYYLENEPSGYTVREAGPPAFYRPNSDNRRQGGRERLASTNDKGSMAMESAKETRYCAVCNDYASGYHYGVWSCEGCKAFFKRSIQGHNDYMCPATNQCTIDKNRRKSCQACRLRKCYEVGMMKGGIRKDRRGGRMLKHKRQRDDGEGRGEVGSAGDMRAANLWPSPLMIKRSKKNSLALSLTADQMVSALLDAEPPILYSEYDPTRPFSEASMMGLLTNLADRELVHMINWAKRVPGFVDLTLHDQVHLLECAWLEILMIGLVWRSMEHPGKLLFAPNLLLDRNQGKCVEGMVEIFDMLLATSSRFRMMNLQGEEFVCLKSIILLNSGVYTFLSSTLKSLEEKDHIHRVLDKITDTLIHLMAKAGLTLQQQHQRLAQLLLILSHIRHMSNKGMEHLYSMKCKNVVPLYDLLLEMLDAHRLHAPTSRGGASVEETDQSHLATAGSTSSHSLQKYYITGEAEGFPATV
SMILES,outcome,AC50
CC(C)OC(=O)c1ccccc1C(=O)OC(C)C,inactive,
CCCCOc1ccc(N)cc1,inactive,
Cc1cc(C)cc(O)c1,inactive,
CCCCCCOC(=O)c1ccccc1O,inactive,
Cc1ccc(S(=O)(=O)NCl)cc1,inactive,
CCCCCCC(C)OC(=O)CCCCC(=O)OC(C)CCCCCC (stereo not given),inactive,
O=C(OCCOCCOCCOC(=O)c1ccccc1)c1ccccc1,inactive,
C1COCCN1,inactive,
C#C[C@]1(O)CC[C@H]2[C@@H]3CCc4cc(OC)ccc4[C@H]3CC[C@@]21C,,0.0294 µM (active)
CNC(=S)NC,inactive,
c1ccc(B(c2ccccc2)c2ccccc2)cc1,,45.8 µM (active)
CC(CCl)OP(=O)(OC(C)CCl)OC(C)CCl (stereo not given),inactive,
CCCCC(CC)COP(=O)(O)OCC(CC)CCCC (stereo not given),inactive,
CN(C)Cc1ccccc1O,inactive,
CC/C=C\CCOC(C)=O,inactive,
COC(=O)C1CCC(C(=O)OC)CC1 (stereo not given),inactive,
CC(Cc1ccc(O)c(O)c1)C(C)Cc1ccc(O)c(O)c1 (stereo not given),,1.47 µM (active)
O=S(=O)(O)c1ccc2ccccc2c1,inactive,
CCN(Cc1cccc(S(=O)(=O)O)c1)c1ccc(C(=C2C=CC(=[N+](CC)Cc3cccc(S(=O)(=O)O)c3)C=C2)c2ccc(O)cc2S(=O)(=O)[O-])cc1,inactive,
[Co],inactive,
CCCCCCOC(=O)c1ccccc1,inactive,
C(=C(c1ccccc1)c1ccccc1)c1ccccc1,,1.52 µM (active)

# Biological target: Bile acid receptor (Homo sapiens) (UniProt Q96RI1)
# Sequence (Q96RI1 whole entry, looked up): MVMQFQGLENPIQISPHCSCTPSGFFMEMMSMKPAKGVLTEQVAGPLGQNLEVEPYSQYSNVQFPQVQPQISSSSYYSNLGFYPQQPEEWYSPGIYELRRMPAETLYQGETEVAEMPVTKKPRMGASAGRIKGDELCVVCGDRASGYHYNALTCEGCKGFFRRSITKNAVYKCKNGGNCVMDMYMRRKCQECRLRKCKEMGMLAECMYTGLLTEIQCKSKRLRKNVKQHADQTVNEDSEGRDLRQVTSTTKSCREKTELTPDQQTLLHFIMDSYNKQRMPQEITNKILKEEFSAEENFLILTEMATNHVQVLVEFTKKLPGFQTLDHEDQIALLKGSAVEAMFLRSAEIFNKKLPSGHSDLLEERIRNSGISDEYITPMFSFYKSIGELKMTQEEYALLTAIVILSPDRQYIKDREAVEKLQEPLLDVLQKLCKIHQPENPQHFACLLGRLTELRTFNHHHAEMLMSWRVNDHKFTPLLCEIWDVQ
# Experiment: OT_FXR_FXRSRC1_0480: Odyssey Thera (OT) 8-hour HEK293T Protein-Complementation Assay for Farnesoid X receptor/SRC-1 Co-activator (AID 2283383)
# Summary of the method: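 PCA, HEK293T, 8 h compound exposure; FXR–SRC-1 binding reconstitutes split reporter; fluorescence intensity; positive-direction fit vs DMSO.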
SMILES,outcome,AC50
CC(C)OC(=O)c1ccccc1C(=O)OC(C)C,inactive,
CCCCOc1ccc(N)cc1,inactive,
CCCCCCOC(=O)c1ccccc1O,inactive,
CCCCCCC(C)OC(=O)CCCCC(=O)OC(C)CCCCCC (stereo not given),inactive,
O=C(OCCOCCOCCOC(=O)c1ccccc1)c1ccccc1,inactive,
C#C[C@]1(O)CC[C@H]2[C@@H]3CCc4cc(OC)ccc4[C@H]3CC[C@@]21C,,60.4 µM (active)
CNC(=S)NC,inactive,
c1ccc(B(c2ccccc2)c2ccccc2)cc1,inactive,
CC(CCl)OP(=O)(OC(C)CCl)OC(C)CCl (stereo not given),inactive,
CCCCC(CC)COP(=O)(O)OCC(CC)CCCC (stereo not given),inactive,
COC(=O)C1CCC(C(=O)OC)CC1 (stereo not given),inactive,
O=S(=O)(O)c1ccc2ccccc2c1,inactive,
[Co],inactive,
CCCCCCOC(=O)c1ccccc1,inactive,
C(=C(c1ccccc1)c1ccccc1)c1ccccc1,,73.5 µM (active)

# Biological target: Retinoic acid receptor RXR-alpha (Homo sapiens) (UniProt P19793)
# Sequence (P19793 whole entry, looked up): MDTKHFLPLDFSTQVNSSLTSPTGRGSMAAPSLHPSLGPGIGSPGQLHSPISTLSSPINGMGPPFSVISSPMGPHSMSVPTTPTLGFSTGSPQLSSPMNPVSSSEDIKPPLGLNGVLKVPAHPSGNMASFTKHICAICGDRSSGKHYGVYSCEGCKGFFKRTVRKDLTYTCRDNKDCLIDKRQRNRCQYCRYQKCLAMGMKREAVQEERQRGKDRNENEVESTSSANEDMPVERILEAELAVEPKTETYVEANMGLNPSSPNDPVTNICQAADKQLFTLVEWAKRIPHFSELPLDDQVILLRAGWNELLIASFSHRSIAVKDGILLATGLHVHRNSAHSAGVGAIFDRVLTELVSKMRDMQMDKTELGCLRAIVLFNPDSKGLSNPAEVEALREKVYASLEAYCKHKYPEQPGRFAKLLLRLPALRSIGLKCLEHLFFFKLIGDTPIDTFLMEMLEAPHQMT
# Experiment: OT_NURR1_NURR1RXRa_0480: Odyssey Thera (OT) 8-hour HEK293T Protein Complementation Assay for Nurr1/retinoid X receptor (RXR) (AID 2283385)
# Summary of the method: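 Interaction of bait and prey reconstitutes a functional reporter, whose fluorescence was measured in HEK293T cells dosed with compound for 8 hours. Signal gain relative to DMSO defined the single endpoint.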
SMILES,outcome,AC50
CCCCOc1ccc(N)cc1,inactive,
CCCCCCOC(=O)c1ccccc1O,inactive,
CCCCCCC(C)OC(=O)CCCCC(=O)OC(C)CCCCCC (stereo not given),inactive,
C1COCCN1,inactive,
C#C[C@]1(O)CC[C@H]2[C@@H]3CCc4cc(OC)ccc4[C@H]3CC[C@@]21C,inactive,
CNC(=S)NC,inactive,
c1ccc(B(c2ccccc2)c2ccccc2)cc1,inactive,
CC(CCl)OP(=O)(OC(C)CCl)OC(C)CCl (stereo not given),inactive,
CCCCC(CC)COP(=O)(O)OCC(CC)CCCC (stereo not given),inactive,
CC/C=C\CCOC(C)=O,inactive,
COC(=O)C1CCC(C(=O)OC)CC1 (stereo not given),inactive,
OC[C@@H](O)[C@@H](O)[C@H](O)[C@@H](O)CO,inactive,
O=S(=O)(O)c1ccc2ccccc2c1,inactive,
CCN(Cc1cccc(S(=O)(=O)O)c1)c1ccc(C(=C2C=CC(=[N+](CC)Cc3cccc(S(=O)(=O)O)c3)C=C2)c2ccc(O)cc2S(=O)(=O)[O-])cc1,inactive,
CCCCCCOC(=O)c1ccccc1,inactive,
C(=C(c1ccccc1)c1ccccc1)c1ccccc1,,90.2 µM (active)

# Biological target: Retinoic acid receptor RXR-alpha (Homo sapiens) (UniProt P19793)
# Experiment: OT_NURR1_NURR1RXRa_1440: Odyssey Thera (OT) 24-hour HEK293T Protein Complementation Assay for Nurr1/retinoid X receptor (RXR) (AID 2283386)
# Summary of the method: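 Steps: fragment-tagged Nurr1 and RXRα expressed in HEK293T; compounds added; after 24 h, complemented reporter quantified by fluorescence intensity; signal increase over DMSO fitted as the single endpoint.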
SMILES,outcome,AC50
CC(C)OC(=O)c1ccccc1C(=O)OC(C)C,inactive,
CCCCOc1ccc(N)cc1,inactive,
Cc1cc(C)cc(O)c1,inactive,
CCCCCCOC(=O)c1ccccc1O,inactive,
Cc1ccc(S(=O)(=O)NCl)cc1,inactive,
CCCCCCC(C)OC(=O)CCCCC(=O)OC(C)CCCCCC (stereo not given),inactive,
C1COCCN1,inactive,
C#C[C@]1(O)CC[C@H]2[C@@H]3CCc4cc(OC)ccc4[C@H]3CC[C@@]21C,,78.8 µM (active)
c1ccc(B(c2ccccc2)c2ccccc2)cc1,inactive,
CN(C)Cc1ccccc1O,inactive,
OC[C@@H](O)[C@@H](O)[C@H](O)[C@@H](O)CO,inactive,
CC(Cc1ccc(O)c(O)c1)C(C)Cc1ccc(O)c(O)c1 (stereo not given),inactive,
O=S(=O)(O)c1ccc2ccccc2c1,inactive,
CCN(Cc1cccc(S(=O)(=O)O)c1)c1ccc(C(=C2C=CC(=[N+](CC)Cc3cccc(S(=O)(=O)O)c3)C=C2)c2ccc(O)cc2S(=O)(=O)[O-])cc1,inactive,
[Co],inactive,
C(=C(c1ccccc1)c1ccccc1)c1ccccc1,,81.3 µM (active)

# Biological target: Peroxisome proliferator-activated receptor gamma (Homo sapiens) (UniProt P37231)
# Sequence (P37231 whole entry, looked up): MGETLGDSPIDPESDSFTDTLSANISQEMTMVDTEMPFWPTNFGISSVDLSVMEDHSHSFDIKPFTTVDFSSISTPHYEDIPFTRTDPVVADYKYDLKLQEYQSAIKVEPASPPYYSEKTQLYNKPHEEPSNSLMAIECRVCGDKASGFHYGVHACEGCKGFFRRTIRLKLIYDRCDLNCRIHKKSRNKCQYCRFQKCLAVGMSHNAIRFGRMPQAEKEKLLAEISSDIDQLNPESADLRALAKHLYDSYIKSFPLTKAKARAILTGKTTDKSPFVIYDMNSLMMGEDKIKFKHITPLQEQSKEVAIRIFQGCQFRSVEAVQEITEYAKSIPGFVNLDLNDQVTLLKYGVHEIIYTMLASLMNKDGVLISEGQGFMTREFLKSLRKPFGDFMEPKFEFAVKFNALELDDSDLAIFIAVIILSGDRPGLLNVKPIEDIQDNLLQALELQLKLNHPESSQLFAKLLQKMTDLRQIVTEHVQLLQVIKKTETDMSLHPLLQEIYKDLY
# Experiment: OT_PPARg_PPARgSRC1_0480: Odyssey Thera (OT) 8-hour Protein-Complementation Assay for Peroxisome Proliferator-activated Receptor Gamma / SRC-1 Co-activator (AID 2283387);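 also: nuclear to cytoplasmic split Venus YFP fluorescence ratio reporting PPARg SRC-1 interaction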
# Summary of the method: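 Protein-fragment complementation of split Venus YFP reports PPARg/SRC-1 interaction in HEK293T (transfected 48 h before treatment), exposed 8 h. Readout: N/C fluorescence ratio at 488 nm from imaging, Draq5 for segmentation, positive fit relative to DMSO.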
SMILES,outcome,AC50
CC(C)OC(=O)c1ccccc1C(=O)OC(C)C,inactive,
CCCCOc1ccc(N)cc1,inactive,
Cc1cc(C)cc(O)c1,inactive,
Cc1ccc(S(=O)(=O)NCl)cc1,inactive,
CCCCCCC(C)OC(=O)CCCCC(=O)OC(C)CCCCCC (stereo not given),inactive,
C#C[C@]1(O)CC[C@H]2[C@@H]3CCc4cc(OC)ccc4[C@H]3CC[C@@]21C,inactive,
CNC(=S)NC,inactive,
c1ccc(B(c2ccccc2)c2ccccc2)cc1,inactive,
CCCCC(CC)COP(=O)(O)OCC(CC)CCCC (stereo not given),,64.4 µM (active)
CC/C=C\CCOC(C)=O,inactive,
OC[C@@H](O)[C@@H](O)[C@H](O)[C@@H](O)CO,inactive,
O=S(=O)(O)c1ccc2ccccc2c1,inactive,
CCN(Cc1cccc(S(=O)(=O)O)c1)c1ccc(C(=C2C=CC(=[N+](CC)Cc3cccc(S(=O)(=O)O)c3)C=C2)c2ccc(O)cc2S(=O)(=O)[O-])cc1,inactive,
[Co],inactive,
CCCCCCOC(=O)c1ccccc1,inactive,
C(=C(c1ccccc1)c1ccccc1)c1ccccc1,inactive,
